The values below come from PubChem BioAssay.

The structures appear in SMILES notation. The source made the active and inactive calls.

Assay [1] relates to Plasmodium falciparum Sir2 (PF13_0152, Sir2A). The assay can be described thus: pfSir2 binders on small-molecule microarrays, primary screen, biochemical, small-molecule microarray, 635 nm fluorescence (AID 1098).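 Note: score merges spot fluorescence intensity with its signal-to-noise ratio.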 The conditions noted are these: small-molecule microarray binding, fluorescence 635 nm; higher = more signal.
The nature of assay [2]: small-molecule microarray binders of probe aDKK1, primary screen, biochemical, biotinylated probe, 635/667 nm fluorescence (AID 1099).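 Note: score merges 667nm spot fluorescence with signal to noise across triplicate slides.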 To be noted: higher = more signal.
A short description of assay [3]: small-molecule microarray binders of probe aCHRDL2, primary screen, biochemical, biotinylated probe, 635/667 nm fluorescence (AID 1100). The conditions noted are these: higher = more signal.
Assay [4] in a line: splicing luciferase reporter signal modulators, primary screen, spliceosome inhibition project, cell-based, HEK293, splice +/- reporter (AID 1101).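 Note: HEK293 cells carrying a splicing-competent luciferase reporter gene; test concentration not given here.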 To be noted: luminescence, 24 h, higher = more signal, called active from +8 up or from −8 down. On the technique in general: In a reporter assay the amount or activity of a reporter protein is the signal.
The target of assay [5] is Fibroblast growth factor 10 (Homo sapiens) (UniProt O15520). Put plainly: FGF10 binders on small-molecule microarrays, primary screen, biochemical, small-molecule microarray, 635 nm fluorescence (AID 1102). To be noted: FGF10 binding, fluorescence 635 nm, higher = more signal.
In assay [6] the test system is glycogen synthase kinase-3 (GSK3A per assay name; protocol says GSK3B). Put plainly: GSK3 binders on small-molecule microarrays, primary screen, biochemical, small-molecule microarray, 635 nm fluorescence, GSK3A (AID 1103). Note: the record names both GSK3A and GSK3B. To be noted: small-molecule microarray binding, fluorescence 635 nm; higher = more signal.
Assay [7] addresses Epidermal growth factor receptor (Homo sapiens) (UniProt P00533). The assay can be described thus: EGFR binders on small-molecule microarrays, primary screen, biochemical, small-molecule microarray, 635 nm fluorescence (AID 1104).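 Note: score merges 667 nm emission intensity with spot signal to noise over triplicate slides.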 To be noted: EGFR binding, higher = more signal.
In assay [8] the target is Follistatin-related protein 3 (Homo sapiens) (UniProt O95633). Put plainly: FSTL3 binders on small-molecule microarrays, primary screen, biochemical, small-molecule microarray, 635 nm fluorescence (AID 1105).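 Note: score merges emission near 667 nm and signal to noise per printed spot across three slides.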 The conditions noted are these: FSTL3 binding, higher = more signal.
Assay [9] concerns the target Dickkopf-related protein 1 (Homo sapiens) (UniProt O94907). The assay can be described thus: DKK1 binders on small-molecule microarrays, primary screen, biochemical, small-molecule microarray, 635 nm fluorescence scan (AID 1106).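 Note: score merges emission near 667 nm with signal to noise over three replicate slides.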 To be noted: DKK1 binding, higher = more signal.
Assay [10] concerns Inhibin beta A chain (activin A). Put plainly: INHBA (activin A) binders on microarrays, primary screen, biochemical, small-molecule microarray, 635 nm fluorescence scan (AID 1107).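 Note: mouse activin A protein probed at 4.33 µg/mL on printed slides; score merges bound-protein fluorescence near 667 nm with spot signal-to-noise.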 To be noted: small-molecule microarray binding, higher = more signal.
Assay [11] relates to Human papillomavirus type 1a protein E7 (residues 44-93). The assay can be described thus: HPV1a E7 fragment binders on microarrays, primary screen, biochemical, small-molecule microarray, residues 44-93, 635 nm fluorescence (AID 1108).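 Note: E7 fragment applied at 1 µg/mL in TBST for 1 h at 4 C; score combines spot fluorescence with its signal to noise ratio.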 To be noted: small-molecule microarray binding, fluorescence 635 nm; higher = more signal.
Assay [12] is described as follows: modulators of HCV replicon luciferase signal, primary screen, HCV replication inhibitor project, Huh7 cells, luciferase reporter (AID 1109).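 Note: huh7 hepatoma cells harbouring a luciferase neomycin HCV replicon reporter; luciferase luminescence as measure of HCV replicon replication; test concentration not given here.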 The conditions noted are these: 48 h, higher = more signal. On the technique in general: A replicon is a self-replicating genome or part of one, used to study replication in cells.
In assay [13] the target is Left-right determination factor 2 (Homo sapiens) (UniProt O00292). The assay can be described thus: LEFTY2 binders on small-molecule microarrays, primary screen, biochemical, small-molecule microarray, 635 nm fluorescence scan (AID 1110). To be noted: LEFTY2 binding, higher = more signal.
Assay [14] deals with Calmodulin-1 (Homo sapiens) (UniProt P0DP23). The assay can be described thus: CALM1 binders on microarrays, EGTA buffer, profiling panel, biochemical, small-molecule microarray, Cy5-labelled CALM1 (AID 1111).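 Note: labelled calmodulin applied in Tris saline Tween buffer holding calcium plus EGTA and DTT.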 The conditions noted are these: Cy5-CALM1 binding fluorescence, higher = more signal.
Assay [15] has the same target. The assay can be described thus: calcium-bound CALM1 binders on microarrays, profiling panel, artefact control for SMM control-protein annotation, biochemical, small-molecule microarray, Cy5-labelled CALM1, plus calcium (AID 1112).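 Note: score merges spot fluorescence with signal to noise from triplicate slides.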 To be noted: Cy5-CALM1 binding fluorescence, higher = more signal.
Assay [16] is described as follows: small-molecule microarray binders of probe aWnt5a, primary screen, biochemical, biotinylated probe, 635/667 nm fluorescence (AID 1113).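 Note: score merges 667 nm fluorescence intensity with signal-to-noise per printed feature.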 The conditions noted are these: higher = more signal.
Assay [17] is described as follows: small-molecule microarray binders of probe aShh, primary screen, biochemical, biotinylated probe, 635/667 nm fluorescence (AID 1114).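 Note: probe is biotin-labelled aShh protein from a stem cell growth factor screen; measures binding of labelled protein to compounds printed on the slide; score merges feature fluorescence at 667 nm with signal-to-noise.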 The conditions noted are these: higher = more signal.
The nature of assay [18]: small-molecule microarray binders of probe aNog, primary screen, biochemical, biotinylated probe, 635/667 nm fluorescence (AID 1115).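 Note: probe is biotinylated aNog protein used at 0.15 µg/mL for 1 h at 4 C; z-score combines 667 nm fluorescence of each spot with its signal to noise.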 To be noted: higher = more signal.
For assay [19], the target named is Torsin-1A-interacting protein 1 (Homo sapiens) (UniProt Q5JTV8). Put plainly: LAP1 binders from COS7 cell lysate, primary screen, small-molecule microarray, 635/667 nm fluorescence (AID 1116). The conditions noted are these: COS7-hLAP1 lysate binding, 635 nm fluorescence, higher = more signal.
The target of assay [20] is Alpha-bungarotoxin (Bungarus multicinctus) (UniProt P60615). The assay can be described thus: alpha-bungarotoxin binders on microarray, profiling panel, artefact control for SMM control protein annotation, biochemical, small-molecule microarray, Alexa647 label, 635/667 nm fluorescence (AID 1117). The conditions noted are these: alpha-BTX-A647 binding fluorescence, higher = more signal.
Sequence of Alpha-bungarotoxin (Bungarus multicinctus) (P60615 whole entry, looked up): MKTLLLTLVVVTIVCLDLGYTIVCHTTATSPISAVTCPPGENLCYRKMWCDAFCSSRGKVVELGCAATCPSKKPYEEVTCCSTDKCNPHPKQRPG

Sequence of Fibroblast growth factor 10 (Homo sapiens) (O15520 whole entry, looked up): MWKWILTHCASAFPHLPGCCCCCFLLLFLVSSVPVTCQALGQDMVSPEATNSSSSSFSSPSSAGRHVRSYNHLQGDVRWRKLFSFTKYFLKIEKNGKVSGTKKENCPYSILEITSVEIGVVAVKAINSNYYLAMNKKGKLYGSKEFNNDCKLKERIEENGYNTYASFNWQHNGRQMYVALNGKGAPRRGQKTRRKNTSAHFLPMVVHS
Sequence of Left-right determination factor 2 (Homo sapiens) (O00292 whole entry, looked up): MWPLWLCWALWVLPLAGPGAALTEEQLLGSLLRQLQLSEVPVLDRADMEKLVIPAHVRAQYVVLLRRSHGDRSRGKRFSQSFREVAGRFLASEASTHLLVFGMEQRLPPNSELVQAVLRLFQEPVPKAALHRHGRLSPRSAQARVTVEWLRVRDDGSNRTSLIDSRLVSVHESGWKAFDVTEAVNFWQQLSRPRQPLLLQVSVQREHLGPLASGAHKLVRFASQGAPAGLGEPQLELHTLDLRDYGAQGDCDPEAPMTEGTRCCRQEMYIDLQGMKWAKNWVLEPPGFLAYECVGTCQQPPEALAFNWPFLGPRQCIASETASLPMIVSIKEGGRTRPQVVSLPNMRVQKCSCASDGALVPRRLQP
Sequence of Follistatin-related protein 3 (Homo sapiens) (O95633 whole entry, looked up): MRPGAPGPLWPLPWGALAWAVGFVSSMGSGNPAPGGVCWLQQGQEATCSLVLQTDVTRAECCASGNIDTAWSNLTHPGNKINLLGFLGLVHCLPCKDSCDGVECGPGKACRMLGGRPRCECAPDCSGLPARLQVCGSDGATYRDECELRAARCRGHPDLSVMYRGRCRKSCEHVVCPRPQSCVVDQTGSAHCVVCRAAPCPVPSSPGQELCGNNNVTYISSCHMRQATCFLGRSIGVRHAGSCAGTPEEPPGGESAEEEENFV
Sequence of Dickkopf-related protein 1 (Homo sapiens) (O94907 whole entry, looked up): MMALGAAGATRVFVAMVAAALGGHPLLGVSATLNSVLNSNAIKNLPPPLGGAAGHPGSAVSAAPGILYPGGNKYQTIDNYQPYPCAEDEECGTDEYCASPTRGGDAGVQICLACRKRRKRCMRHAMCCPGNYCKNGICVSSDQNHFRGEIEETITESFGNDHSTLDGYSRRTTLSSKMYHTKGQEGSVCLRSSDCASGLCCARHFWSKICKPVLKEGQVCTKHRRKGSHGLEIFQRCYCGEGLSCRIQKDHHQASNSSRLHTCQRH
Sequence of Torsin-1A-interacting protein 1 (Homo sapiens) (Q5JTV8 whole entry, looked up): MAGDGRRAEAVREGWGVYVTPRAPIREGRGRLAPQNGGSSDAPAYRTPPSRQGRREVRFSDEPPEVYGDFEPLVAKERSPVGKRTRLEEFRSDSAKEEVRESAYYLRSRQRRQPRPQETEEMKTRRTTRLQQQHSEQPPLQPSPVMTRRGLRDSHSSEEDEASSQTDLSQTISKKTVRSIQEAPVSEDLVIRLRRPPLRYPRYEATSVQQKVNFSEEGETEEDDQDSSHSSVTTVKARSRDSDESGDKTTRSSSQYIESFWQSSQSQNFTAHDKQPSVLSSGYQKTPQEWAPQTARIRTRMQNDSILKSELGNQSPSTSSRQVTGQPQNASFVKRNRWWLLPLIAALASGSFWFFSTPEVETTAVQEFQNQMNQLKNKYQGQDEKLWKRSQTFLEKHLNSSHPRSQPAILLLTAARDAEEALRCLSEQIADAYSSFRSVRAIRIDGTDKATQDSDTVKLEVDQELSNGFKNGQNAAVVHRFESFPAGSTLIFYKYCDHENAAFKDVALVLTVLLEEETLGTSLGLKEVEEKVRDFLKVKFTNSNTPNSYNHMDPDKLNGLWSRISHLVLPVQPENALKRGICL
Sequence of Epidermal growth factor receptor (Homo sapiens) (P00533 whole entry, looked up): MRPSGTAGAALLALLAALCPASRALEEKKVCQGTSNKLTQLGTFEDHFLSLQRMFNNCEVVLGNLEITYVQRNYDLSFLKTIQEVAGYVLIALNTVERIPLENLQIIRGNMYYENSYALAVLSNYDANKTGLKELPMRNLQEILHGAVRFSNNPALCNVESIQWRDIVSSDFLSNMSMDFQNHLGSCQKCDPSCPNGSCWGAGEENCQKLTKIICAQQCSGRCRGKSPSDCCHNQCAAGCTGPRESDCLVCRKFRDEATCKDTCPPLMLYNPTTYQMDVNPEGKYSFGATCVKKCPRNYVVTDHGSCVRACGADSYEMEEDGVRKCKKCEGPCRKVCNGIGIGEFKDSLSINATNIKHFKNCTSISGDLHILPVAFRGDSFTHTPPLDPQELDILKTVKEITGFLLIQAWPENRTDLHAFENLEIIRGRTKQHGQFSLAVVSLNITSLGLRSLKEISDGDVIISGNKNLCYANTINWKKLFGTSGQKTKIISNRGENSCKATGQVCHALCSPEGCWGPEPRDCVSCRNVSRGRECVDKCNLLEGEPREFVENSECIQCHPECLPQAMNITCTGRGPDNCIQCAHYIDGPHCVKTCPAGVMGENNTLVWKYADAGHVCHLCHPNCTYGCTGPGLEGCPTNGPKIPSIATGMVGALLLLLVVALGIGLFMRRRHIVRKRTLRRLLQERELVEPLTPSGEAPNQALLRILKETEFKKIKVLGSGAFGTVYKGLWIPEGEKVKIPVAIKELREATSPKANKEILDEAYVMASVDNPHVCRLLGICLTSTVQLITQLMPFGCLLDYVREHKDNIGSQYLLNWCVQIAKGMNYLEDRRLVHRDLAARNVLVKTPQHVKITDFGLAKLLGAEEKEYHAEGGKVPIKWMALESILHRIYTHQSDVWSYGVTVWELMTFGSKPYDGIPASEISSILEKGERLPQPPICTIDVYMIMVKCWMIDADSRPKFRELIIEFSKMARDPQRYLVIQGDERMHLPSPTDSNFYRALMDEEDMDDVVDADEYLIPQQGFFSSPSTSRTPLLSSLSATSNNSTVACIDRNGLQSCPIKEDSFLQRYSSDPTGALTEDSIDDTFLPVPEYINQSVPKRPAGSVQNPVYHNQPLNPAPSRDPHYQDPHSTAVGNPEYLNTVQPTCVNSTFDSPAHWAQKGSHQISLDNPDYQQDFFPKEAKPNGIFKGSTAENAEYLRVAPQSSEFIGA

Take `CN(C)CCCCNC(=O)[C@H]1C[C@H]2C(=O)N3CCC[C@H]3C(=O)N2[C@H]1c1cccc(OCCO)c1`: the composite z-score in assay [1] is 1.67; in assay [2], 0.0092; in assay [3], 0.833; in assay [5], 0.425; in [6] it was 0.676; in assay [7], -0.497. Further, the composite z-score was -0.0327 in assay [8]; -0.0023 in assay [9]; 0.0098 in [10]; 1.4 in [11]; -0.35 in [13]; 0.915 in assay [14]. For the same compound, the composite z-score was 0.836 in [15]; -0.144 in assay [16]; 0.134 in assay [17]; 1.14 in assay [18]; 0.495 in assay [19]; 1.43 in assay [20]. Further, the z-score in assay [4] was -0.0803 (inactive); in [12] it was -0.0955.

In the case of `COc1ccc([Si](C)(C)[C@H]2[C@H](CCO)O[C@@]3(C(=O)N(Cc4cccc(N5C(=O)c6ccccc6Oc6ccccc65)c4)c4ccccc43)[C@@H]2C)cc1`, the composite z-score is 0.742 in assay [1]; -0.109 in assay [2]; -0.236 in assay [3]; 0.396 in [5]; -0.479 in assay [6]; 0.111 in assay [7]. Besides, the composite z-score is -0.628 in assay [8]; -0.0781 in assay [9]; 0.212 in assay [10]; 0.72 in [11]; -0.296 in [13]; 0.29 in assay [14]. In addition, the composite z-score in assay [15] is 0.53; in assay [16] it was -0.091; in assay [17], -0.262; in [18], -0.0816; in assay [19] it was 0.449; in assay [20] it was 0.71. Also, the results for the z-score in assay [4] and in assay [12] were -1.93 (inactive) and -4.89, respectively.

Turning to `COc1ccc([Si](C)(C)[C@H]2[C@H](CC(=O)N3Cc4ccccc4C[C@H]3CO)O[C@@]3(C(=O)N(C)c4c(Br)cc(C)cc43)[C@@H]2C)cc1`, the composite z-score was 0.842 in assay [1]; -0.149 in [2]; -0.246 in assay [3]; 1.19 in assay [5]; 0.332 in assay [6]; 0.552 in assay [7]. The composite z-score in assay [8] stood at 1.09; in assay [9] it was 0.474; in assay [10] it was 0.96; in assay [11], 1.31; in assay [13], 0.205; in [14], 0.0634. Besides, the composite z-score in [15] was -0.113; in [16], -0.102; in [17], -0.164; in assay [18], -0.238; in [19], 0.656; in [20], 0.803. Further, the figures for the z-score in assay [4] and in [12] were -1.97 (inactive) and -5.13, respectively.

`COC(=O)[C@@]1(Cc2ccc(F)cc2)[C@H]2c3cc(C(=O)N4CCCC4)n(CCc4ccccn4)c3C[C@H]2CN1C(=O)c1ccccc1`: the composite z-score in [1] was 0.785; in assay [2], 0.507; in assay [3], 1.02; in assay [5], 0.577; in assay [6], -0.73; in [7], -0.559. The composite z-score in assay [8] is -0.575; in assay [9], -0.554; in assay [10] it was 0.987; in [11], 0.724; in [13] it was -0.27; in [14], 1.16. Besides, the composite z-score worked out at 0.42 in assay [15]; 0.136 in assay [16]; 0.887 in [17]; 1.53 in [18]; 0.294 in assay [19]; 0.0045 in assay [20]. Moreover, the z-score in [4] was -1.31 (inactive); in [12], -0.74.

Consider `O=C1O[C@H](c2ccccc2)[C@H](c2ccccc2)N2[C@H]1[C@@H](C(=O)O)[C@]1(C(=O)Nc3ccc(C#CCCO)cc31)[C@H]2c1ccc(OCCO)cc1`, for which the composite z-score in [1] is -0.164; in [2] it was 0.564; in assay [3] it was 0.834; in assay [5] it was 1.12; in [6], 1.27; in assay [7], 0.0453. The composite z-score worked out at 0.446 in assay [8]; 0.488 in assay [9]; 1.31 in assay [10]; 1.12 in assay [11]; 0.453 in assay [13]; 1.05 in [14]. Moreover, the composite z-score in assay [15] was 0.532; in assay [16], -0.0472; in assay [17], -0.0769; in assay [18], 0.133; in assay [19], 1.65; in [20] it was 2.47. Further, the z-score in assay [4] was -0.155 (inactive); in [12], -0.534.
